# Bioassay records from PubChem.
# In the library only some 5.5% were active in any assay of this set; here they are far more common.
# uPA generation – inhibitors of cell surface uPA generation | cell surface uPA generation assay, qHTS | Potency, µM (series often up to 38.3 µM), for inactives: at the highest dose activity change, negative = inhibition, hits mostly inhibitors | 330,000 tested, 0.31% active; active = well fitted inhibition curve with a large enough effect; inconclusive = small, poorly fitted or top-dose-only effect; inactive = no such curve, though single readings can be large or run the other way; tested in mouse RAW 264.7 cells; note: % is set by controls: 0 for no effect and ±100 for the full control effect; nearly all actives have a fitted effect of over 55% in size
# Integrin act MD – integrin-mediated muscular dystrophy alleviation activation; Potency, µM (highest dose often 38.3 µM), for inactives: top-dose activation, usual class: activators; alpha7betagal myoblasts, beta-gal FDG fluorescence, 48 h; 350,000 tested, 0.064% active; AID 624291;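 note: 100% = response of the positive control SU9516; nearly all actives have a fitted effect of over 60% in size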
#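 alpha7betagal+/- myoblasts (passage 13, 250/well) treated 48 h at 37C with compounds at 1:260 dilution of DMSO stock. Lysed, then beta-galactosidase activity read as FDG fluorescence (ex 480/em 540) after 30 min, with pre-read for autofluorescence.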
# RORgamma inh – ROR gamma (mouse) transcription inhibition | Drosophila S2 Gal4-RORgamma UAS-luciferase reporter, 20 h | Potency, µM (series often up to 53.6 µM), for inactives: at the top dose activity change, negative = inhibition, most hits filed as inhibitors | 310,000 tested, 5.4% active; note: % is set by controls: 0 for no effect and ±100 for the full control effect; nearly all actives have a fitted effect of over 60% in size
# Target sequence (P51450 whole entry, looked up, the tested form may be a part): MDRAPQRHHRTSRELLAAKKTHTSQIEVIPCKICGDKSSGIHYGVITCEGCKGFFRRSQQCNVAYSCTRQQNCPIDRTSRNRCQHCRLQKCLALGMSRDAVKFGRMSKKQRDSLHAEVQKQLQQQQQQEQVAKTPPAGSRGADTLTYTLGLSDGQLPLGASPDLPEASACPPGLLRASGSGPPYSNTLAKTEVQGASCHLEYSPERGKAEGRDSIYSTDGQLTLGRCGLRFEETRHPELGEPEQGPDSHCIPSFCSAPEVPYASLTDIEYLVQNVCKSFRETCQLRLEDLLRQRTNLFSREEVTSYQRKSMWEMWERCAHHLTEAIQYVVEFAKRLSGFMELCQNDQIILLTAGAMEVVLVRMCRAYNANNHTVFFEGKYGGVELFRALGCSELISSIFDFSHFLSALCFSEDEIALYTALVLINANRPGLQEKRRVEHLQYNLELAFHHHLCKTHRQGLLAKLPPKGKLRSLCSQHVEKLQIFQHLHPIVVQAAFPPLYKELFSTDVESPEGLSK
#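 Schneider cells (Drosophila), stable Gal4 DBD–ROR gamma + UAS-luc; 1 hr cmpd preincubation; Cu2+ induction 700 uM final; 20 hr ambient; luminescence.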
# Mito fusion act – blocks mitochondrial division or promotes mitochondrial fusion | S. cerevisiae fusion-defective mutant growth rescue, CellTiterGlo 48 h | Potency, µM (series often up to 46.1 µM), without a hit: at the top dose growth rescue (activation), usual class: activators | 320,000 tested, 0.23% active | AID 485298; note: % of control where 0% means no effect; nearly all actives have a fitted effect of over 45% in size
#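 S. cerevisiae fusion-defective temperature-sensitive mutants (e.g. fzo1-1, mgm1-5) grown 48 h at 37C in YPEG (ethanol/glycerol non-fermentable) medium with 23 nl compound per well; growth rescue read as CellTiterGlo luminescence.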
# VP16 counter – inhibits Gal4-VP16 luciferase reporter, ROR gamma counter-screen. Drosophila S2 Gal4-VP16 UAS-luciferase, luminescence, 20 h. 310,000 tested, 3.5% active. Potency, µM (highest dose often 53.6 µM), without a hit: top-dose activity, negative = inhibition, most hits filed as inhibitors;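 note: Gal4-VP16 expression switched on by copper sulfate through the metallothionein promoter; % is set by controls: 0 for no effect and ±100 for the full control effect; nearly all actives have a fitted effect of over 50% in size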
# BCR signal inh – blocks chronic active B-cell receptor signaling | ABC-DLBCL IkBa-CBG/CBR reporter, luminescence ratio, 4 h | Potency, µM (top dose mostly 46.1 µM), for the others: at the highest dose activity change, negative = inhibition, hits mostly inhibitors | 340,000 tested, 0.05% active; active = well fitted inhibition curve with a large enough effect in the signal ratio, with a control signal flat, not every such curve was filed as active; inconclusive = small, poorly fitted or top-dose-only effect, or effect the other way, or a change in a side signal; the % refers to the signal ratio;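 note: plate controls were basal doxycycline-induced cells for no effect and cells given 10 µM MG132 for full effect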
#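 Compounds up to 46 uM were incubated four hours with TMD8 cells whose green CBG68 luciferase is fused to IkappaBalpha; red CBR luminescence normalised the signal, and concentration-effect curves were fitted to fusion, red and ratio data.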
# * hit, by the source's call; ? = inconclusive; / = no result given; ! = not confirmed by another sample; [ ] = another dose, or the depositor's remark. Unless noted, calls come from the whole dose curve; as a rule, active = well fitted curve in the direction sought with a large enough effect; inconclusive = small, poorly fitted or top-dose-only effect, or another doubt; inactive = no such curve, though single readings can be large; an effect the other way counts as inactive or inconclusive. Potency is the fitted concentration of half-maximal effect.
SMILES,uPA generation,Integrin act MD,RORgamma inh,Mito fusion act,VP16 counter,BCR signal inh
COc1ccc(CCNC(=O)COC(=O)Cn2cnc3c2c(=O)n(C)c(=O)n3C)cc1,16%,0%,/,-1%,/,-1%
O=C(CSc1nc(-c2ccccc2)c(-c2ccccc2)[nH]1)NCc1ccco1,/,-19%[7.66 µM],10µM*,1%,?,15%
COc1ccc(NC2=Nc3cccc4cccc2c34)cc1,-2%,-1%,13µM*,0%,?,?
Cc1nn2c(NC(C)C)c3c(nc2c1-c1ccccc1)CCC3,6%,-10%,3.5µM*,16%,10%,?
Cc1cc(NC(=O)/C=C/c2ccccc2Cl)n(-c2nc3ccccc3[nH]2)n1,-2%,4%,1.8µM*,-4%,1.3µM*,?
O=C(NC(=S)Nc1ccccc1N1CCCCC1)c1ccc(-c2cccc([N+](=O)[O-])c2)o1,4%,4%,0.5µM*,0%,2.2µM*,21%
COc1cccc(/C=N/n2c(-c3cccs3)n[nH]c2=S)c1,0%,-11%,7.1µM*,-7%,-23%,14%
Cn1c(=S)n(/N=C/c2ccc3c(c2)OCO3)c2ccccc21,6%,22%,11µM*,-5%,21%,0%
CCc1cc(Cn2nc(-c3ccccc3)cc2C(=O)NCCOC)on1,6%,-3%,/,1%,/,?
Cc1nc2ccc(NC(=O)c3ccccc3)cc2s1,-10%,-25%,14%,-3%,4%,?
S=C(Nc1cccnc1)N1CCc2ccccc21,-1%,?,-10%,4%,6%,-7%
CC1CCCN(C(=O)COC(=O)c2cc(-c3cccs3)nn2-c2ccccc2)C1 (centres undefined),-21%,32%,/,?,/,8%
O=C1N=C2SCCN2C(=O)C1Cc1ccc(Cl)cc1 (centres undefined),/,/,8%,/,4%,/
COc1ccc(-c2cccc(NC(=O)COc3ccc(Cl)cc3)c2)nn1,-6%,11%,15%,?,21%,1%
S=c1nccc(-c2cccs2)[nH]1,3%,-78%,4µM*,-13%,7.9µM*,-15%
Cc1ccnc(NC(=O)c2cc3ccccc3o2)c1,2µM*,1%,/,-2%,/,?
CCOc1ccc(C(=O)Nc2cc(NC(=O)c3ccc(OCC)c(Cl)c3)cc(C(=O)O)c2)cc1Cl,1%,8%,27%,-4%,2%[10 µM],3%
CCOC(=O)NC(=O)COC(=O)CCCSc1nc2ccccc2s1,1%,-17%,7.1µM*,7%,8.9µM*,?
COc1cc(/C=C/C(=O)OCC(=O)Nc2ccc3c(c2)OCCO3)ccc1O,-16%,-20%,14%,-4%,-6%,-2%
CC(=O)C1=C(C)NC(SCC(=O)c2ccc(Cl)c(Cl)c2)=C(C#N)C1c1ccco1 (centres undefined),9%,-34%,?,?,-63%,?
CC(NC(=O)c1cn(C)c2ccc(S(=O)(=O)N3CCCC3)cc2c1=O)c1ccccc1 (centres undefined),4%,2.8µM*,12%,-1%,-23%,0%
CCCCC(=O)Nc1ccc(NC(=S)NC(=O)c2cccs2)cc1OC,3%,-26%,10µM*,23%,?,-18%
O=C(N/N=C/C=C/c1ccccc1[N+](=O)[O-])c1cc(-c2cccnc2)nc2ccccc12,?,-18%,7.1µM*,1%,5.6µM*,?
O=C(NC(=S)N1CCN(c2nc(-c3ccccc3)cs2)CC1)c1cccnc1,0%,18%,0.11µM*,0%,0.0079µM*,?
NC(=S)N/N=C/c1ccc2ccccc2c1,-9%,-12%,?,-4%,?,-1%
SMILES,uPA generation,Integrin act MD,RORgamma inh,Mito fusion act,VP16 counter,BCR signal inh
O=c1cc(-c2c(F)c(F)c(F)c(F)c2F)oc2ccccc12,?,-49%,7.9µM*,-1%,?,?
CN(C)C1C(=O)C(C(N)=O)C(=O)C2(O)C(=O)C3C(=O)c4c(O)ccc(Cl)c4C(O)C3CC12 (centres undefined),/,/,-11%,/,-8%,/
CCc1cccc(NC(=O)C2CCCN(S(=O)(=O)c3cccs3)C2)c1 (centres undefined),1%,?,23%,1%,4%,?
CCN(CC)CC#CCOC(=O)C(O)(c1ccccc1)C1CCCCC1 (centres undefined),0%,/,-7%,23µM*!,-10%,18%
CCOc1ccc(-c2cc(C(=O)NCc3ccccc3Cl)c3ccccc3n2)cc1,/,/,/,/,/,1%
COc1cc(/C=N/NC(=O)CSc2cc(C)c(Br)cc2C)ccc1O,-4%,-16%,21%,-4%,-11%,?
O=c1c2ccccc2nc2n1C(CSCc1ccc(Cl)cc1Cl)CS2 (centres undefined),5%,-58%,-2%,4%,22µM*,5%
COc1ccc(C(=O)NC(=S)N2CCOCC2)cc1OC,12%,1%,11µM*,-10%,?,-21%
CSc1nc(-c2ccco2)cc(-c2ccccc2)c1C#N,-1%,7%,16µM*,4%,?,-7%
CN(C)CCCOc1c2ccccc2n(Cc2ccccc2)[n+]1[O-],/,/,4%,/,0%,/
Cc1ccc(NCc2n[nH]c(=S)n2Cc2ccccc2)cc1Cl,2%,?,4µM*,?,?,3%
O=C1CCCC=C1[C@@H](O)COCc1ccccc1,/,/,5%[10 µM],/,-5%[10 µM],/
Cc1nn(C)c(C)c1CN(Cc1nc(-c2ccc(F)cc2F)oc1C)C1CC1,-2%,-59%,0%,7%,-7%,8%
CCCc1noc(-c2cccc([N+](=O)[O-])c2)n1,2%,-6%,1%,6%,11%,11%
O=c1cnc2cnc(Oc3ccccc3)nc2n1C1CC1,/,/,-6%,/,4%,/
CC(C)CSc1n[nH]c(=S)s1,2%,0%,10µM*,2%,-10%,5%
CC(C)C(c1nnnn1C(C)(C)C)N1CCOCC1 (centres undefined),5%,13%,2%,0%,4%,0%
COc1ccc2[nH]c3c4c(ccc3c2c1)C(=O)C=CC4=O,3.2µM*,-69%,6.3µM*,-8%,8.9µM*,?
COc1ccc(Oc2ncc3nc(-c4ccc(OC)cc4)c(=O)n(Cc4cccs4)c3n2)cc1,/,/,-29%,/,-2%,/
COc1cccc(/C=N/Nc2cc(Cl)nc(C)n2)c1O,1%,-1%,0.5µM*,-4%,2.8µM*,14%
